Measured values reported in PubChem BioAssay (NCATS).
Results filed as inconclusive are left out. The source made the active and inactive calls. Calls come from the whole dose curve; as a rule, active = well fitted curve in the direction sought with a large enough effect; inconclusive = small, poorly fitted or top-dose-only effect, or another doubt; inactive = no such curve, though single readings can be large; an effect the other way counts as inactive or inconclusive.

Columns and labels:
[1] = target: Calcium and integrin-binding protein 1 (Homo sapiens) (UniProt Q99828); experiment: Primary qHTS for Identification of Calcium Integrin Binding Protein 1 (CIB1) Competitor (AID 1508620);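 note: GST tagged CIB1 binding a fluorescein labelled alphaIIb integrin peptide tracer; top concentration of the series differs between compounds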
Calcium and integrin-binding protein 1 (Homo sapiens), sequence (Q99828 whole entry, looked up): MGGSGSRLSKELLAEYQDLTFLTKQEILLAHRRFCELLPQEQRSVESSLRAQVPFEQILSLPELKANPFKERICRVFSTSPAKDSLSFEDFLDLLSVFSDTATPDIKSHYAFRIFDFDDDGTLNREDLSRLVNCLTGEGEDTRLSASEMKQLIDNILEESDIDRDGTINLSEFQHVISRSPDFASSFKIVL
In short: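 Fluorescence polarization competition: GST-tagged CIB1 (1 uM final) preincubated with compound 15 min at room temperature, then FITC-labelled alphaIIb peptide (100 nM final) added. After 15 min at room temperature, polarization read at Ex 480/Em 540.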

[2] = Primary qHTS for inhibitors of nuclear receptor binding SET domain protein 2 (NSD2) in an isogenic RCH-ACV NSD2 p.E1099K mutant (9B) (AID 1645876); note: nearly all actives have a fitted effect of over 70% in size
[3] = Primary qHTS for inhibitors of nuclear receptor binding SET domain protein 2 (NSD2) in an RCH-ACV wild type WT cells (2C) (AID 1645877); note: nearly all actives have a fitted effect of over 70% in size
% is set by controls: 0 for no effect and ±100 for the full control effect.

CC(=O)OC1(C)CC(O)C2(O)C=COC(OC3OC(CO)C(O)C(O)C3O)C12 (stereo unspecified)
inactive: Potency [1] | Potency [2] | Potency [3]

Cc1ccc(C)c(S(=O)(=O)n2cnc3ccccc32)c1
inactive: Potency [1] | Potency [2] | Potency [3]

CC1=C(C)C(=O)OC(C(C)C2C(O)CC3C4C5OC5C5(O)CC(OC6OC(CO)C(OC7OC(C)C(O)C(O)C7O)C(O)C6O)CC(O)C5(C)C4CCC32C)C1 (stereo unspecified)
inactive: Potency [1] | Potency [2] | Potency [3]

CC(C)=C1C[C@@]2(C)C(=CC1=O)CC[C@@H](O)[C@@H]2C
inactive: Potency [1] | Potency [2] | Potency [3]

O=C(O)CCc1cc2ccoc2cc1O[C@@H]1O[C@H](CO)[C@@H](O)[C@H](O)[C@H]1O
inactive: Potency [1] | Potency [2] | Potency [3]

C=C1CC[C@@H]2[C@](C)(CO)[C@H](O[C@@H]3O[C@H](CO)[C@@H](O)[C@H](O)[C@H]3O)CC[C@@]2(C)[C@@H]1C/C=C1/C(=O)OC[C@H]1O
inactive: Potency [1] | Potency [2] | Potency [3]

COc1cc(C2OCC3(O)C(c4ccc(O[C@@H]5O[C@H](CO)[C@@H](O)[C@H](O)[C@H]5O)c(OC)c4)OCC23O)ccc1O (stereo partly specified)
inactive: Potency [1] | Potency [2] | Potency [3]

C=C1CCC2C(C)(C)CC(O)CC2(C)C1CCC(C)CC(=O)O (stereo unspecified)
inactive: Potency [1] | Potency [2] | Potency [3]

O=C(O)c1cccc(C(=O)CCC2OC(n3cnc4c(=O)[nH]cnc43)C(O)C2O)c1 (stereo unspecified)
inactive: Potency [1] | Potency [2] | Potency [3]

O=C(C[C@@H]1C(C(=O)O)=CO[C@@H](O[C@@H]2O[C@H](CO)[C@@H](O)[C@H](O)[C@H]2O)/C1=C\CO)OCCc1ccc(O)cc1
inactive: Potency [1] | Potency [2] | Potency [3]

C[C@@H]1O[C@@H](O[C@H]2[C@H](Oc3cc(O)c(C(=O)CCc4ccc(O)cc4)c(O)c3)O[C@H](CO)[C@@H](O)[C@@H]2O)[C@H](O)[C@H](O)[C@H]1O
inactive: Potency [1] | Potency [2] | Potency [3]

C[C@]12CCC[C@](C)(C(=O)O)C1CCC13CC(CO)C(CCC12)C3 (stereo partly specified)
inactive: Potency [1] | Potency [2] | Potency [3]

NC(=O)NCCCC(NC(=O)Cc1ccccc1)C(=O)O (stereo unspecified)
inactive: Potency [1] | Potency [2] | Potency [3]

C[C@@H]1C[C@H]2OC(=O)[C@@]3(C)CCC[C@](C)(C23)[C@@]1(O)CCC1=CC(=O)OC1O (stereo partly specified)
inactive: Potency [1] | Potency [2] | Potency [3]

C/C(=C\C(=O)C[C@@]12C(=O)O[C@]3(C)CC[C@H]1C[C@H]23)C(N)=O
inactive: Potency [1] | Potency [2] | Potency [3]

Cc1cc(-n2c(=O)[nH]c(=O)n(C)c2=O)ccc1Oc1ccc(SC(F)(F)F)cc1
inactive: Potency [1] | Potency [2] | Potency [3]

H-DPPDPDRFYGMM-NH2
inactive: Potency [1] | Potency [2] | Potency [3]

O=C(/C=C/c1ccc(O)cc1)OC[C@H]1O[C@H](O[C@@]2(CO)O[C@@H](CO)[C@H](O)[C@H]2O)[C@H](O)[C@@H](O)[C@@H]1O
inactive: Potency [1] | Potency [2] | Potency [3]

C=C(CCO)C(=O)OCC1OCC(OC(=O)C(=C)CCO[C@@H]2O[C@H](COC(=O)C(=C)CCO[C@@H]3O[C@H](CO)[C@@H](O)[C@H](O)[C@H]3O)[C@@H](O)[C@H](O)[C@H]2O)C(O)C1O (stereo partly specified)
inactive: Potency [1] | Potency [2] | Potency [3]

COc1c(O)cc2c(c1O)C(=O)O[C@H](C)[C@H]2O
inactive: Potency [1] | Potency [2] | Potency [3]

CC(=C\C(C)O)/C=C(\C)C(=O)CC1CC(CC(N)=O)CC(=O)O1 (stereo unspecified)
inactive: Potency [1] | Potency [2] | Potency [3]

C=C1CCC2C(C)(C(=O)O)CCCC2(C)C1CC/C(C)=C\CO (stereo unspecified)
inactive: Potency [1] | Potency [2] | Potency [3]

COC(=O)[C@]1(C)CCC[C@@]2(C)[C@@H]3CC[C@@H]4C[C@@]3(CC[C@@H]21)C[C@H]4C(=O)O
inactive: Potency [1] | Potency [2] | Potency [3]

C=C1C(OC(C)=O)[C@@]23CCC4[C@](C)(C(=O)O)CCC[C@@]4(C)[C@]2(O)CC[C@H]1C3 (stereo partly specified)
inactive: Potency [1] | Potency [2] | Potency [3]

COCc1c(O)c(C(=O)O)c(C)c2c1OC(=O)c1c(C)cc(O)c(CO)c1O2
inactive: Potency [1] | Potency [2] | Potency [3]

C[C@@H]1O[C@@H](OC2C(CO)OC(OCC3OC(OC(=O)[C@]45CCC(C)(C)CC4C4=CCC6[C@@]7(C)CC[C@@H](O)[C@](C)(C(=O)O)C7CC[C@@]6(C)[C@]4(C)CC5)C(O)C(O)C3O)C(O)C2O)[C@H](O)[C@H](O)[C@H]1O (stereo partly specified)
inactive: Potency [1] | activity change, negative = viability loss [2] 0.361% [at 9.23 µM] | outcome [3] inactive [at 9.23 µM]

C=CC(C)(O)CC/C=C(\C)C(=O)O[C@@H]1[C@@H](O)[C@H](OC(C)(C=C)CC/C=C(\C)C(=O)O[C@@H]2O[C@H](CO)[C@@H](O)[C@H](O)[C@H]2O)O[C@H](CO)[C@H]1OC(=O)/C(C)=C/CCC(C)(O)C=C (stereo partly specified)
inactive: Potency [1] | activity change, negative = viability loss [2] -6.17% [at 9.23 µM] | activity change, negative = cell killing [3] -2.41% [at 9.23 µM]

C[C@@H]1O[C@@H](OC(=O)Cc2ccccc2)[C@H](O)[C@H](O)[C@H]1O
inactive: Potency [1] | Potency [2] | Potency [3]

CC1(C)CCCC2(C)c3c4c(c(=O)oc(=O)c3=CCC12)=CCC1C(C)(C)CCCC41C (stereo unspecified)
inactive: Potency [1] | Potency [2] | Potency [3]

O=C(Cc1ccccc1)OC[C@H]1O[C@H](O[C@H]2O[C@H](CO)[C@@H](O)[C@H](O)[C@H]2O)[C@H](O)[C@@H](O)[C@@H]1O
inactive: Potency [1] | Potency [2] | Potency [3]

C[C@H]1CC(=O)C2=C(C1)C(O)C(O)[C@@]1(O)[C@H]2C(=O)c2cccc(O)c2[C@@H]1O (stereo partly specified)
inactive: Potency [1] | Potency [2] | Potency [3]

O=C(OC[C@H]1O[C@H](O[C@H]2CO[C@H](CO)[C@@H](O)[C@@H]2O)[C@H](O)[C@@H](O)[C@H]1O)c1ccccc1
inactive: Potency [1] | Potency [2] | Potency [3]

CC1CC(O)/C=C/C(O)/C=C\C(=O)O1 (stereo unspecified)
inactive: Potency [1] | Potency [2] | Potency [3]

CC1(C)C=Cc2c(ccc3c2[N+]([O-])=C2C3(O)CC34NC(=O)C5(CCCN5C3=O)CC4C2(C)C)O1 (stereo unspecified)
inactive: Potency [1] | Potency [2] | Potency [3]

C[C@@H]1O[C@@H](OC2C(O[C@H]3[C@H](O[C@H]4CC[C@@]5(C)C(CC[C@]6(C)C5CC=C5C7CC(C)(C)CC(O)[C@]7(C)CC[C@]56C)C4(C)C)O[C@H](C(=O)O)[C@@H](O)[C@@H]3O)OC(CO)C(O)C2O)[C@H](O)[C@H](O)[C@H]1O (stereo partly specified)
inactive: Potency [1] | activity change, negative = viability loss [2] 3.07% [at 9.23 µM] | outcome [3] inactive [at 9.23 µM]

COc1cc(-c2ccc(O)cc2)c(OC)c(O)c1C1=CC(=O)OC1CC(=O)O (stereo unspecified)
inactive: Potency [1] | Potency [2] | Potency [3]

C/C=C(/C)C(=O)OC1C(OC(C)=O)C23C(O)OC4(CCC5C6(C)CCC(OC7OC(C(=O)O)C(O)C(OC8OC(CO)C(O)C(O)C8OC8OC(C)C(O)C(O)C8OC8OCC(O)C(O)C8O)C7OC7OC(CO)C(O)C(O)C7O)C(C)(C)C6CCC5(C)C4(C)CC2OC(C)=O)C3CC1(C)C (stereo unspecified)
inactive: activity change, negative = inhibition [1] 3.17% [at 12.4 µM] | activity change, negative = viability loss [2] 4.87% [at 9.23 µM] | activity change, negative = cell killing [3] 3.76% [at 9.23 µM]

O=C(/C=C/c1ccc(O)cc1)OC[C@@]1(O)C=C[C@@H]2C(C(=O)O)=CO[C@@H](O[C@@H]3O[C@H](CO)[C@@H](O)[C@H](O)[C@H]3O)[C@@H]21
inactive: Potency [1] | Potency [2] | Potency [3]

CC(=O)NC1CC(=O)C23C(=O)NC(Cc4c[nH]c5ccccc45)C2C(C)=C(C)C(O)C3/C=C/CC(C)/C=C(/C)C(O)C1O (stereo unspecified)
inactive: Potency [1] | Potency [2] | Potency [3]

CCCC/C=C\CCCCCc1cc(=O)c2ccccc2n1C
inactive: Potency [1] | Potency [2] | Potency [3]

CC(C)C(O)(CO)CCO[C@@H]1O[C@H](CO[C@H]2OC[C@](O)(CO)[C@H]2O)[C@@H](O)[C@H](O)[C@H]1O (stereo partly specified)
inactive: Potency [1] | Potency [2] | Potency [3]

CC(=O)O[C@@H]1[C@@H](O)[C@H](C)O[C@@H](O[C@H]2[C@@H]3C=CO[C@@H](O[C@@H]4O[C@H](CO)[C@@H](O)[C@H](O)[C@H]4OC(C)=O)[C@@H]3[C@@]3(CO)O[C@@H]23)[C@@H]1OC(=O)/C=C/c1ccc(O)cc1
inactive: Potency [1] | Potency [2] | Potency [3]
